# Measurements reported in PubChem BioAssay.
# “And” between values parts separate entries of the source, which are not always exact repeats. Equal entries are not always repeated. The source made the active and inactive calls.
# Columns and labels:
# Albumin (Bos taurus) = Albumin (Bos taurus) (UniProt P02769); test: bovine serum albumin binders on microarray, profiling panel, artefact control for SMM control protein annotation, biochemical, small-molecule microarray, Alexa647 label, 635/667 nm fluorescence (AID 1118); settings: BSA-A647 binding, fluorescence 635 nm, higher = more signal;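 note: score merges 667 nm emission intensity and signal-to-noise per printed compound spot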
# [1] = small-molecule microarray binders of probe aXIP, primary screen, biochemical, NeuroSMM set, 635/667 nm fluorescence (AID 1119); settings: higher = more signal, called active from +8 up or from −8 down;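 note: probe is the protein aXip251-270 applied at 1 µg/mL to compound-printed slides; binding of probe to printed compounds measured as 667 nm fluorescence plus signal to noise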
# [2] = small-molecule binders of probe aNOTCH3, primary screen, biochemical, small-molecule microarray, 635/667 nm fluorescence (AID 1120); settings: higher = more signal;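 note: probe is a biotin-tagged antibody raised against NOTCH3 rather than NOTCH3 protein; score merges spot fluorescence near 667 nm with spot signal to noise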
# [3] = small-molecule binders of probe aNOTCH2, primary screen, biochemical, small-molecule microarray, 635/667 nm fluorescence (AID 1121); settings: higher = more signal;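 note: score merges feature fluorescence read at 667 nm with its signal to noise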
# [4] = target: Carbonic anhydrase 2 (Homo sapiens) (UniProt P00918); test: CAII small-molecule binders, profiling panel, biochemical, small-molecule microarray, Alexa647-labelled CAII (AID 1122); settings: CAII-A647 binding fluorescence, higher = more signal
# [5] = COS7 lysate on small-molecule microarray, probe aHis, 635 nm (AID 1123); settings: COS7 cell lysate, fluorescence, higher = more signal;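 note: z-score combines 667nm fluorescence intensity with signal-to-noise per printed compound spot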
# [6] = compound binding in COS7 lysate, probe aLAP1, primary screen, cell lysate, small-molecule microarray (AID 1124); settings: probe aLAP1, fluorescence, higher = more signal;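 note: lysate comes from COS7 cells expressing LAP1 and is applied at 0.3 µg/mL; score merges spot fluorescence near 667 nm with signal-to-noise over triplicate slides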
# Sam68 (KHDRBS1) = test: Sam68 small-molecule binders, primary screen, biochemical, small-molecule microarray, 635 nm fluorescence (AID 1125); settings: small-molecule microarray binding, higher = more signal;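 note: score merges 667 nm channel intensity with signal to noise over triplicate slides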
# [7] = tested on: Chordin-like protein 2 (CHRDL2); test: CHRDL2 small-molecule binders, primary screen, biochemical, small-molecule microarray, 635 nm fluorescence (AID 1126); settings: small-molecule microarray binding, fluorescence 635 nm; higher = more signal;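 note: printed compound slides probed with Chrdl2 protein at 4 µg/mL for 1 h at 4 C; score merges 667 nm emission intensity with signal to noise over three replicate slides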
# [8] = target: Concanavalin-A (Canavalia ensiformis) (UniProt P02866); test: ConA small-molecule binders, primary screen, artefact control for SMM control protein annotation, biochemical, small-molecule microarray, Alexa647 label, 635 nm (AID 1127); settings: ConA-A647 binding fluorescence, higher = more signal;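 note: z combines 667 nm emission intensity with signal-to-noise across three replicate slides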
# Concanavalin-A (Canavalia ensiformis), sequence (P02866 whole entry, looked up): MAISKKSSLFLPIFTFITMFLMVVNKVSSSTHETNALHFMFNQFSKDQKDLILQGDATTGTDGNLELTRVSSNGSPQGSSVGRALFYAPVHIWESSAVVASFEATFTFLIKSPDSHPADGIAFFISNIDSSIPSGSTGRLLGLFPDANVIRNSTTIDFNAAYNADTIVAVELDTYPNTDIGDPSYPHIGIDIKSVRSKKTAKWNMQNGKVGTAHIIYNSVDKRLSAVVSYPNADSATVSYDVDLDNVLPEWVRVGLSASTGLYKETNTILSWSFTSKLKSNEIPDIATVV
# Albumin (Bos taurus), sequence (P02769 whole entry, looked up): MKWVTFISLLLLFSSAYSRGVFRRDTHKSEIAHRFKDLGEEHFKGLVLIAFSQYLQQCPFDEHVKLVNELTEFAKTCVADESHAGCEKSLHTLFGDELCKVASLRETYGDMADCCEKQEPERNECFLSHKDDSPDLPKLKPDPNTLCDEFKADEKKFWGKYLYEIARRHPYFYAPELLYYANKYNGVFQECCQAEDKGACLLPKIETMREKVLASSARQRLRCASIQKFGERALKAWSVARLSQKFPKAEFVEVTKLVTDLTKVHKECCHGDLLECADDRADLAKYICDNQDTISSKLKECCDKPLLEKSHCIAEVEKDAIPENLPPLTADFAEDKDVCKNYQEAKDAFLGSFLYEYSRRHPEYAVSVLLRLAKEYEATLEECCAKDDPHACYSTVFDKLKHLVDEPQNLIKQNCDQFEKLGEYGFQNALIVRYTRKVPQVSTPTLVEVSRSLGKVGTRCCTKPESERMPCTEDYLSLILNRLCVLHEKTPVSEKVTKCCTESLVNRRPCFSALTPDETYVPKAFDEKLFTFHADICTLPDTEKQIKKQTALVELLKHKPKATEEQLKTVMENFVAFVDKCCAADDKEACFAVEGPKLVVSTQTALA
Compound,composite z-score (Albumin (Bos taurus)),composite Z-score [1],composite z-score [2],composite z-score [3],composite z-score [4],composite z-score [5],composite z-score [6],composite z-score (Sam68 (KHDRBS1)),composite z-score [7],composite z-score [8]
C=CCN(Cc1ccccc1)C(=O)C(c1cccs1)N(C(=O)/C=C\C(=O)O)c1c(Cl)cccc1CO (stereo not given),-0.248 and -1.84,0.0723 (inactive) and -1.07 (inactive),-0.437 and -0.491,-0.155 and -0.0772,-0.393 and -0.843,-0.665 and -0.537,-0.657 and -0.277,-0.84 and -2.12,-1.64 and -2.62,-1.52 and -1.86
C=C[C@H](OC)[C@@H](O)c1ccc(O)c(F)c1,0.0861 and -0.58,-0.244 (inactive) and 0.209 (inactive),-0.592 and -0.454,-0.239 and -0.225,0.274 and -0.771,-0.541 and -0.37,-0.474 and -0.637,-1.1 and -1.43,-2.38 and -1.91,-1.97 and -1.23
CC(C)=NOCc1ccc(-c2cn([C@@H]3COC[C@H]3O)nn2)cc1,0.655,0.43 (inactive),-0.0179,-0.131,-0.132,0.355,-0.116,-0.103,0.329,0.0843
CO[C@@H]1COC(=O)[C@H](Cc2ccccc2)NC(=O)CC=C[C@@H](C)[C@H](OC)COC(=O)[C@@H](C)NC(=O)CC=C[C@H]1C,-1.24 and 0.871,-0.17 (inactive) and -0.452 (inactive),0.0522 and -0.023,-0.173 and -0.214,-0.0035 and 0.27,-0.0816 and -0.0434,-0.502 and 0.07,1.09 and 0.672,1.03 and 1.43,-0.85 and -0.233
CC(C)=CCCC(C)=CCON=C1C[C@@H](O)[C@@H](O)[C@@H]2[C@@H]3C(=O)N([C@@H](C)c4ccccc4)C(=O)[C@@H]3CC[C@H]12,0.799,-0.501 (inactive),-0.0048,0.296,0.206,1.37,0.308,1.12,1.03,0.0996
C=CCN(CCCCC)C(=O)C(c1cccs1)N(C(=O)/C=C\C(=O)O)c1ccc(CCO)cc1 (stereo not given),0.516 and -0.0786,0.598 (inactive) and -0.378 (inactive),-0.499 and -0.508,-0.183 and -0.0859,0.821 and 0.562,0.455 and -0.0142,0.411 and 0.0933,-0.815 and -0.524,-0.96 and -1.97,-0.222 and -0.806
COC(=O)c1c2oc(c1C(=O)OC)C(=O)N[C@@H](Cc1ccccc1)Cn1cc(nn1)C1(CCCCC1)NC(=O)N[C@H](CO)CC2,-0.14 and 0.517,0.167 (inactive) and 0.77 (inactive),0.13 and 0.0613,0.0165 and -0.0761,0.713 and -0.0749,1.72 and 0.833,0.376 and 0.0667,1.08 and 0.939,0.518 and 0.124,0.634 and 0.427
